# In PubChem BioAssay:
# Results filed as inconclusive are left out. Activity calls are given as the source filed them. Unless noted, cut-off not given; nearly all actives show AC50 up to about 26 µM.
# What was measured:
# [1] = growth inhibition, single agents and combos, ICB984, cell-based, cisplatin or BGB combos, synergistic combos for chromothripsis tumors (AID 1671451; call rule not given here;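 further: cells exposed for 96 hours before readout; 0% = vehicle DMSO and 100% = killing by high DMSO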); settings: ICB984 medulloblastoma cells, drug combinations, stronger effect = higher value
# [2] = growth inhibition, single agents and combos, HTB85, cell-based, BGB or cisplatin IC20 combos, synergistic combos for chromothripsis tumors (AID 1671453; in the data active means inhibition above about 80%;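 further: cells exposed for 96 hours before readout; 0% = vehicle DMSO and 100% = high DMSO killing control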); settings: HTB85 osteosarcoma cells, drug combinations, stronger effect = higher value
# [3] = growth inhibition, MDA-MB-436, cell-based, BGB or cisplatin combos, synergistic combos for chromothripsis tumors (AID 1671458; call rule not given here;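 further: cells exposed for 96 hours; 0% = vehicle DMSO and 100% = killing by high DMSO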); settings: MDA-MB-436 breast carcinoma growth inhibition, drug combinations, stronger effect = higher value
# [4] = BT084 cell growth, single and combined drugs, ICGC_MB145, cisplatin and BGB IC40 combos (AID 1671461; in the data active means inhibition above about 80%;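 further: cells exposed to drugs for 96 hours; 0% = vehicle DMSO and 100% = high DMSO full killing control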); settings: BT084 medulloblastoma cells, drug combinations, stronger effect = higher value
# [5] = RCMB18 cell growth, single agent and combined, cisplatin and BGB IC40 combos (AID 1671462; in the data active means inhibition above about 80%;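 further: cells exposed to compound for four days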); settings: RCMB18 medulloblastoma cells, stronger effect = higher value
# [6] = viability loss in pontine glioma line – cell-based, SU-DIPG-XVII, MIPE5.0, CellTiter-Glo, qHTS, dose response (AID 1347060); settings: CellTiter-Glo ATP luminescence
# [7] = viability loss in pontine glioma line – cell-based, SU-DIPG-XIII, MIPE4.0, CellTiter-Glo, qHTS, dose response (AID 1347061; cut-off not given, nearly all actives have AC50 up to about 37 µM;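 further: cells exposed to compound for 48 hours before readout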); settings: CellTiter-Glo ATP luminescence
# [8] = viability loss in pontine glioma line – cell-based, JHH-DIPG-1, MIPE4.0, CellTiter-Glo, qHTS, dose response (AID 1347062; cut-off not given, nearly all actives have AC50 up to about 27 µM); settings: JHH-DIPG-1 viability, CellTiter-Glo ATP luminescence
# [9] = viability loss in pontine glioma line – cell-based, SU-DIPG-IV, MIPE4.0, CellTiter-Glo, qHTS, dose response (AID 1347063; cut-off not given, nearly all actives have AC50 up to about 30 µM;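 further: compound exposure lasted 48 hours before the viability readout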); settings: CellTiter-Glo ATP luminescence
# [10] = viability loss in pontine glioma line – cell-based, SU-DIPG-XXV, MIPE5.0, CellTiter-Glo, qHTS, dose response (AID 1347065); settings: CellTiter-Glo ATP luminescence;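 further: cells exposed to compound for 48 hours before ATP readout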
# [11] = growth inhibition of DIPG cells – cell-based, MIPE4.0 library, CellTiter-Glo luminescence, qHTS (AID 1347066; cut-off not given, nearly all actives have AC50 up to about 30 µM;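 further: cells exposed to compound for 48 hours before readout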); settings: SU-DIPG-VI viability, CellTiter-Glo ATP luminescence
# [12] = JHH-DIPG-1 glioma cell viability, MIPE5.0 library, CellTiter-Glo luminescence, qHTS (AID 1347067); settings: JHH-DIPG-1 glioma viability, CellTiter-Glo ATP luminescence;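 further: cells exposed to compound for 48 hours before readout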
# [13] = growth inhibition of DIPG cells – cell-based, MIPE5.0 library, qHTS (AID 1347068; cut-off not given, nearly all actives have IC50 up to about 30 µM); settings: SU-DIPG-XXV viability
smiles,measurement,setting,value
CN(C)Cc1c(C(=O)NCCOc2ccc(C(=O)NO)cc2)oc2ccccc12,inhibition,"[1]; BGB IC20 combo, at 0.005 µM",27.4%
same,inhibition,"[1]; BGB IC40 combo, at 0.005 µM",31.8%
same,inhibition,"[1]; BGB IC40 combo, at 0.05 µM",93.6%
same,inhibition,[1]; at 0.5 µM,-23.7% (inactive)
same,inhibition,"[1]; cisplatin combo, at 0.05 µM",93.4%
same,inhibition,"[1]; cisplatin combo, at 0.5 µM",-34.8%
same,inhibition,"[1]; cisplatin combo, at 5 µM",-32%
same,inhibition,"[1]; measured here: 5 uM single agent, at 5 µM",-19.3%
same,inhibition,[2]; at 0.5 µM,87.5% (active)
same,inhibition,"[2]; measured here: with BGB IC20, at 0.5 µM",87.4%
same,inhibition,"[2]; measured here: with BGB IC20, at 5 µM",99.8%
same,inhibition,"[2]; measured here: with cisplatin IC20, at 0.5 µM",90.7%
same,inhibition,"[2]; measured here: with cisplatin IC20, at 5 µM",99.9%
same,inhibition,"[2]; single agent, at 5 µM",99.8%
same,inhibition,[3]; at 0.5 µM,43.7% (inactive)
same,inhibition,"[3]; measured here: BGB combination, at 0.5 µM",36%
same,inhibition,"[3]; measured here: BGB combination, at 5 µM",60%
same,inhibition,"[3]; measured here: cisplatin combination, at 0.5 µM",42%
same,inhibition,"[3]; measured here: cisplatin combination, at 5 µM",69.4%
same,inhibition,[4]; at 0.5 µM,52% (inactive)
same,inhibition,"[4]; cisplatin combination, at 0.5 µM",79.4%
same,inhibition,"[4]; cisplatin combination, at 5 µM",101%
same,inhibition,"[4]; measured here: BGB IC40 combination 0.05 uM, at 0.05 µM",30.2%
same,inhibition,"[4]; single agent, at 5 µM",108%
same,inhibition,[5]; at 0.5 µM,47.1% (inactive)
same,inhibition,"[5]; cisplatin combo, at 5 µM",96.9%
same,inhibition,"[5]; measured here: BGB IC40 combination, at 0.05 µM",20.1%
same,inhibition,"[5]; measured here: combination with cisplatin, at 0.5 µM",58.8%
same,inhibition,"[5]; single agent, at 5 µM",92.2%
NC[C@H]1O[C@H](O[C@@H]2[C@H](O)[C@@H](O[C@H]3O[C@H](CO)[C@@H](O)[C@H](N)[C@H]3O)[C@H](N)C[C@@H]2N)[C@H](O)[C@@H](O)[C@@H]1O,outcome,[6],inactive
same,outcome,[7],inactive
same,outcome,[8],inactive
same,outcome,[9],inactive
same,outcome,[10],inactive
same,outcome,[11],inactive
same,outcome,[12],inactive
same,outcome,[13],inactive
CCNC(=O)CCC/C=C\C[C@@H]1[C@@H](/C=C/C(O)CCc2ccccc2)[C@@H](O)C[C@@H]1O (stereo not given in full),outcome,[6],inactive
same,outcome,[7],inactive
same,outcome,[8],inactive
same,outcome,[9],inactive
same,outcome,[10],inactive
same,outcome,[11],inactive
same,outcome,[12],inactive
same,outcome,[13],inactive
